# Test results taken from PubChem BioAssay AID1508600 (Functional Genomics Laboratory (NCATS/FGL), 2020).
# Among all 53,000 sequences or so, about 3,700 (7%) were called active. This excerpt belongs to a sample that is enriched for actives. Values without a mark were called inactive.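 How the source made its calls: active means gene knockdowns whose robust z-score for IL-1 alpha signal is at least 2 or at most -2, so actives lie on both sides; inactive means the rest.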
# Assay: Components of the Cytosolic LPS Sensing Pathway: Gene Identification via Genome-wide siRNA Screen;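 further: robust z of the log signal after scaling to non-targeting control siRNA wells of the plate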
# Settings: RAW264.7 macrophages, IL-1a HTRF, actives lie on both sides, screened at 100 nM (by protocol), cells primed 5 h with Pam3CSK4 first
# Outline: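 Three distinct siRNAs per gene were tested singly at 100 nM in RAW264.7 macrophages. Following Pam3CSK4 priming and 24 hour LipidA transfection, IL-1a secretion was read by HTRF.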
row,Sequence,z-score
1,GGCCAUAGAUAUUCAAGGUTT against Olfr218,0.293
2,CCCAGAAGGAUCUGCUCUUTT against Defa20,-2.17 (active)
3,GGAGCUAAAUGGCUCUGAUTT against Boc,2.98 (active)
4,GCAGCUCCCAAUCUCACUUTT against Ankrd34a,0.171
5,GCAGGUUAUGGUCAUAUUUTT against Zfp646,0.583
6,GGGUUAUAGGUGUGUGUGCTT against Gemin6,-0.389
7,GCUGGAAUACGGAAAAUGGTT against Gbe1,-1.56
8,GCAUCCCUUCCGAGAAACATT against Bag6,0.916
9,GCAUCGUUAUGCGCCUCACTT against Neurog2,0.297
10,GGAAAUCACGACCAUGGCGTT against Gtf2b,0.0198
11,GGAAGUUGGUUAUACUCGUTT against Lins1,0.822
12,GGAUUCUCCUUUACCUUUGTT against B930095G15Rik,0.0151
13,GCACCAUUUGAGUUUUUCUTT against Vmn1r8,-0.578
14,CCCGAUGAAGUGUUUUUAGTT against Oosp1,-0.753
15,CCUUUGCCUAUGUUUACCATT against Ropn1l,0.851
16,GGGCUGAUGCUUAAACAAATT against Vmn1r72,-2.19 (active)
17,GGAACCUAAUUGAAUGGCUTT against Cmbl,0.985
18,GGUAACAAUCACCAUAUUCTT against 1700029F12Rik,-1.94
19,CCAGGACCUUAUCAGGUUUTT against Idh2,2.44 (active)
20,GGAGAGACCAGAAUGGUAUTT against Fbxw21,-1.12
21,GCUAAUAGCCUGCCUAAGGTT against Plekhj1,1.35
22,GGUCUACGACCGAUGUUCUTT against 9530003J23Rik,0.729
23,GGAAGAGCCAGUGGUAUAATT against Ccdc171,0.164
24,GCCUUUUCCCGUCUGGAGATT against Glis1,0.122

row,Sequence,z-score
1,CCUGACAGACCGACAAGUGTT against Hoxc11,-2 (active)
2,GGGCAACUGUACGUACCAUTT against Cd93,0.0137
3,GCAGGUUCAUACGAUCCAGTT against Plekha3,-0.7
4,CUUAGCUACUUCAAGGUCATT against Spink8,0.628
5,CCCGGAAUGUUUAGUAUCGTT against Fermt1,-1.25
6,CCCUUACAUCCAUCAACUATT against Dcbld2,-1.04
7,GCUGCUUUACUUAAGAGUUTT against Srf,0.625
8,GGAGAACUUCAGUGAGUCCTT against Ambp,-2.43 (active)
9,GGUCUUUAGCAAAUUGUUCTT against Lrrc6,2.02 (active)
10,GGAGAAAGUGUCCUCUGUGTT against Olfr924,-2.41 (active)
11,CCAAGUUCGUGACAAACAUTT against Trpv1,-0.0275
12,CGCGGAGUUUCGAAGUGUCTT against Drd4,3.64 (active)
13,GGAUGAUCGCUUUUGCUAUTT against Caly,2.02 (active)
14,GGUUGAAAAUGGAAGAGUATT against Mbnl2,-2.27 (active)
15,GCCUAAGCCCUUAAAGCGUTT against Lrrc41,0.643
16,GGAGUUCCAGCAGCUCUAUTT against Vsnl1,0.741
17,GGUUGUGCAAGAGUAUGAATT against Nphs2,0.316
18,CGCUGUUUGUUCAAGAGGATT against Thbs1,1.05
19,GGCUAAUGAAGCACGCAGATT against Tspan33,0.264
20,CCAAAACGUGCAACACAAUTT against Cops6,0.37
21,CCAAAGCUAGGUCAUUUUATT against Slc31a2,0.72
22,GGUGGAAAAUGGUUGGUUUTT against Mfap3,-0.493
23,GCGGCUUAUGUCUCAAAUUTT against Gcdh,2.34 (active)
24,GCAGUUUCGUUCCUACUCGTT against Cdkn2aipnl,0.796

row,Sequence,z-score
1,UUCAUGUAGGUCUACUAUUTT against Olfr203,-0.104
2,CCUUAUGGAUUUAGCAUCATT against Lamb3,0.917
3,CGGAGUGAAACUACUCAUUTT against Ckb,-0.773
4,GGAAACCUGCUCAUAGUGGTT against Olfr1188,0.54
5,CCUGUUAAUUGAUUACCUUTT against Pla2r1,1.03
6,GCUAAGAAGAGGAUUCCAATT against Spag1,-0.579
7,CGGAAUCAUUCGGAAUGAGTT against Capza3,-1.01
8,GGAACGUGAAUCUACAGCATT against Tex43,-2.73 (active)
9,GGAGCGUACCAUGAUCGAUTT against Parvb,-2.17 (active)
10,GGAGCAAAUGAUCAAUAAATT against Serpina3b,-0.364
11,GCUGCUCAAUCGGAAAUACTT against Clk1,-2.06 (active)
12,GGAACUUGGUAUUUAGAUCTT against Rhot2,0.295
13,GGCUGUGCUACAGUUUCUCTT against Get4,-0.498
14,GGCCUACGUGCUAAACAUCTT against Atp1b1,1.77
15,GGAAAGAUUGUACCAGUUGTT against Cmpk1,2.58 (active)
16,GCCAGUGGUAGCGAUAUGATT against Zscan4c,-0.263
17,GGGCAAAACACUGUCUUUCTT against Tlr5,1.87
18,GCAAGGAAGGAUAUUACACTT against Mmp24,1.34
19,CCCUAGGUCAUAGCUUGACTT against Crtc1,1.58
20,GGUGUAUCGGAACAGUGAGTT against Det1,-2.8 (active)
21,GGAUUCCAGAUUAAAUGAUTT against Rfc1,1.09
22,CGACCUACUUGGGAUGAUGTT against Pea15b,0.683
